Screening results from PubChem.
The sample as a whole holds a higher share of hits than the screen did.
CBX7 AlphaScr: blocks human CBX7 binding to H3K27me3 peptide; AlphaScreen His6-CBX7 / biotin-H3K27me3 peptide binding; active compounds read low; O95931; 1.1% of 66,000 active; normalised signal (fraction of DMSO) (test concentration not listed); in the data active = normalised signal below about 0.5
Target sequence (O95931 whole entry, looked up): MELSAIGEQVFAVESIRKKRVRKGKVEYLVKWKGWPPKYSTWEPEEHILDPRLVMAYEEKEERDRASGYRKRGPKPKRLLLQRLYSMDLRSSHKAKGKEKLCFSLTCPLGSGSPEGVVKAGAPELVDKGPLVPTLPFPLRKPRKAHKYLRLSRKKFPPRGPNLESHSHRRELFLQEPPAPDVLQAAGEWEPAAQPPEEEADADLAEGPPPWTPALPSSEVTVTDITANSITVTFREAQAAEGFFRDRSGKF
* hit, by the source's call; ! = not confirmed by another sample.

SMILES | CBX7 AlphaScr
COc1cccc(-c2nc3sc4c(c3c(=O)n2CC(=O)NCCc2ccc(OC)c(OC)c2)CCCC4)c1 | 0.97
CCCCCOc1ccc(C(=O)Nc2ccccc2-c2nc3ccccc3o2)cc1 | 1.1
CC(=O)Oc1cccc(C(=O)Nc2cc(-c3nc4ccccc4[nH]3)ccc2C)c1 | 1.2
Cc1nc2cc(NCc3ccc(C(C)C)cc3)ccc2n1C | 0.7
O=C(Nc1nnc(-c2ccccc2Cl)s1)c1ccc(F)cc1 | 1
Cc1cccn2c(Nc3ccc4c(c3)OCCO4)c(-c3ccc(N(C)C)cc3)nc12 | 0.41*
O=C(Nc1cccnc1)C1CCCN(S(=O)(=O)c2cccnc2)C1 (stereo unspecified) | 1
Cc1cc(C)cc(OCC(=O)Nc2cccc(-c3nc4cc(C)cc(C)c4o3)c2)c1 | 1.1
COc1ccc(Nc2nc(-c3ccc(Cl)c(Cl)c3)cs2)cc1 | 0.78
COc1cc(Nc2nc(-c3ccc(C)cc3)cs2)c(OC)cc1Cl | 0.46*!
Cc1ccc(NC(=O)c2cc3n(n2)C(C(F)(F)F)CC(c2ccc4c(c2)OCO4)N3)cc1C (stereo unspecified) | 0.86
COc1ccc(OCC(O)CN2CCCCC2)cc1 (stereo unspecified) | 1
Cc1cccc2nc(-c3ccc(N(C)C)cc3)c(Nc3ccc4c(c3)OCO4)n12 | 0.84
Cc1ccc(NC(=O)c2ccccc2O)nc1 | 0.92
Cc1c(C(=O)Nc2ccc(F)cc2Cl)sc2ncn(Cc3ccccc3F)c(=O)c12 | 1
Cc1ccc(-n2cc(C(=O)NCc3ccccn3)c3ccccc3c2=O)cc1C | 0.94
CCCc1cc(C(=O)Cc2cc3ccccc3o2)c(O)cc1O | 0.91
O=C(CCCN1C(=O)c2cccnc2C1=O)NC(c1ccccc1)c1ccccc1 | 1.1
CCN1CCN(c2ccc(NC(=O)[C@@H](c3ccccc3)N3Cc4ccccc4C3=O)cc2)CC1 | 0.95
OC(COc1ccccc1Cl)Cn1cnc2ccccc21 (stereo unspecified) | 0.25*
c1ccc(-c2nnc3sc(-c4cnccn4)nn23)cc1 | 1
Cc1ccc(Nc2nc(-c3ccccc3)cs2)cc1Cl | 0.72
CC(NS(=O)(=O)c1cccc2cccnc12)c1ccccc1 (stereo unspecified) | 1
CC(C)OCc1ccc(O)c2ncccc12 | 0.0041*
O=C(Nc1ccc(Cl)c(Cl)c1)Nc1cccc2cccnc12 | 0.98
SMILES | CBX7 AlphaScr
COc1ccc(CNC(=O)CC2Oc3ccc(Cl)cc3NC2=O)cc1 (stereo unspecified) | 1.1
COc1ccc(C(=O)Nc2cccc(-c3nc4ccccc4o3)c2)cc1OC | 1.3
CC(=O)Nc1ccc(Nc2nc(-c3ccccc3)cs2)cc1 | 0.86
Cc1c(C(=O)NC2CCCCCCC2)oc2ccc(S(=O)(=O)N3CCCCCC3)cc12 | 0.96
O=C(NC1CCCCC1)c1ccccc1C(=O)c1ncc[nH]1 | 0.99
COc1ccccc1Nc1nc(-c2c(C)nc3sccn23)cs1 | 0.32*
COc1ccc(-c2csc(Nc3cccc(C(=O)O)c3)n2)cc1 | 0.75
CC1CCN(S(=O)(=O)c2ccc3c(c2)N(CC(=O)N2CCN(C)CC2)C(=O)CO3)CC1 | 1.1
CN(Cc1ccccc1)c1oc(COc2ccc(F)cc2)nc1C#N | 0.44*
COc1ccc(C(NC(=O)CC(C)C)c2ccc3cccnc3c2O)cc1OC (stereo unspecified) | 0.061*
O=C(Nc1ccc2oc(-c3ccccc3Cl)nc2c1)c1ccc(F)cc1 | 1
COc1ccc(CNC(=O)C(NS(=O)(=O)c2ccc3nc(C)sc3c2)C(C)C)cc1 (stereo unspecified) | 1.1
Cc1onc(-c2c(F)cccc2Cl)c1C(=O)NCC1COc2ccccc2O1 (stereo unspecified) | 0.47*
CCCOc1ccc(N2C(=O)CC(NCCc3ccc(F)cc3)C2=O)cc1 (stereo unspecified) | 1.1
Cc1ccc2nc(-c3ccccn3)c(NC3CCCC3)n2c1 | 0.12*
Cc1cc2nc(-c3cccc(NC(=O)c4ccc5c(c4)OCCO5)c3C)oc2cc1C | 0.92
O=C(Nc1ccc2oc(-c3ccccc3Cl)nc2c1)c1ncn[nH]1 | 0.043*
COc1ccccc1Nc1cc(C)nc2ccc(C)cc12 | 0.98
COc1cccc(CNc2ccc3c(c2)nc(C)n3C)c1 | 1
COc1ccccc1-c1c(C)nn2c(NCc3ccccn3)cc(C)nc12 | 0.39*
Cn1nc(-c2ccc(Cl)cc2)c2cc(C(=O)NCCC3=CCCCC3)sc21 | 1.1
CCCCN1CCCc2cc(CN(CCCN3CCOCC3)C(=O)Nc3ccc(C)c(C)c3)ccc21 | 0.22*
O=C(O)c1ccc(-c2nc(-c3ccc(-c4ccccc4)cc3)c(-c3ccc(-c4ccccc4)cc3)[nH]2)cc1 | 0.54
Cc1cccc(-n2c(Cc3cc(=O)[nH]c(=O)[nH]3)nnc2SCC(=O)Nc2nc(C)cs2)c1 | 1
Cn1cnc2cc(NCc3ccc(Br)cc3)ccc21 | 0.91
SMILES | CBX7 AlphaScr
Fc1ccc(Nc2nc(-c3ccc(Cl)cc3)cs2)cc1 | 0.82
CC(C)c1ccc(CNc2ccc3oc(-c4ccccc4)nc3c2)cc1 | 1.4
N#Cc1nc(COc2ccc(F)cc2)oc1N1CCCCCC1 | 0.5*
CN(C1CCCCC1)S(=O)(=O)c1ccc(C(=O)Nc2ccccc2-c2nc3ccccc3[nH]2)cc1 | 0.93
Cc1cccn2c(NC(=O)c3ccc(F)cc3)c(-c3ccccc3)nc12 | 0.99
COc1cccc(-c2nc(-c3cccc(C)c3)no2)c1OC | 1.2
CC(C)(C)c1ccc(C(=O)Nc2nnc(-c3cccs3)s2)cc1 | 1.1
Cc1cc(C)cc(-c2nc(-c3ccc(Cl)cc3)no2)c1 | 1.2
COc1ccccc1-n1cnc2cc(Nc3nnc(C)c4ccccc34)ccc21 | 1
CCOc1ccc(-n2nc(C(=O)Nc3ccc(OC)cc3OC)c3ccccc3c2=O)cc1 | 0.9
CN1CCN(c2oc(COc3ccc(F)cc3)nc2C#N)CC1 | 1
CCN1CCN(c2oc(COc3ccc(F)cc3)nc2C#N)CC1 | 0.94
O=C(Nc1ccc2oc(-c3ccncc3)nc2c1)c1ccc(-c2ccc(Cl)cc2)o1 | 0.97
COc1ccc(OC)c2[nH]c(=O)c(CCNC(=O)c3ccc(Br)cc3)cc12 | 0.8
c1cn2c(Nc3ccc4c(c3)OCCO4)c(-c3ccsc3)nc2cn1 | 1.4
Cc1ccccc1Nc1nc(-c2c(C)nc3sccn23)cs1 | 0.4*!
COc1ccc(C(=O)c2cn(Cc3ccc(C)cc3)c3ccccc3c2=O)cc1 | 0.54
COc1ccc(C(C(=O)NC2CCCCC2)N2CCc3ccccc32)cc1 (stereo unspecified) | 0.93
CCOc1ccc(CNC(=O)CCCc2cn(C)c3ccccc23)cc1OC | 0.87
CCOc1ccc2nc(N3CCC(C(=O)N4CCN(c5ccc(Cl)cc5)CC4)CC3)sc2c1 | 1
